About 83,000 compounds went through this panel and 20% of them were active in at least one assay; those are over-represented in the sample as a whole.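 Step 1: grow cells in 96-well plates. Step 2: add test compound at a single concentration. Step 3: incubate 48 h. Step 4: record percent growth.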 A number with no mark means an inactive call. Activity calls are given as the source filed them.

The test system of this test is OVCAR-5 ovarian. As to the kind of experiment: NCI-60 one-dose screen, 48 h (100 = growth as untreated, 0 = no growth, -100 = all killed). The following applies: 10 µM unless noted. The method, then:
Growth inhibition of the OVCAR-5 human tumor cell line is measured as a screen for anti-cancer activity. Cells are grown in 96 well plates and exposed to the test compound for 48 hours. Compounds are tested at a single concentration, which is 10^-5 M for most compounds. The reported endpoint is percent growth (GI% or GIPRCNT), where numbers from 0 - 100% represent growth inhibition, and numbers from -100% - 0 represent cell death. For example, a value of 40 represents 60% growth inhibition. A value of 0 means no net growth occurred over the course of the experiment. A value of -40 indicates 40% of cells at the beginning of the experiment died by the end of the experiment. A value of -100 means all cells are dead at the end of the experiment.
NCI-60 Human Tumor Cell Lines Screen was performed using the standard one-dose NCI protocol, which is described in more detail at https://dtp.cancer.gov/discovery_development/nci-60/default.htm.
Compounds with GIPRCNT values below 10 were considered active. Activity score was based on GIPRCNT using the following formula: […]
Score is 0 for GIPRCNT values of 100 or above, 50 for GIPRCNT values of 0, and 100 for GIPRCNT values of -100.
For the compound `CCOC(=O)c1cc(N)nc2ccccc12`, the growth is 109%.
With `COC(=O)C(Br)(C(=O)OC)C(Br)C(Br)C(Br)c1ccccc1` (stereo not given) the figure was 126%; with `CC(=O)NC1C(O[C@H]2C[C@H]3[C@@H]4CC=C5C[C@@H](O)CC[C@]5(C)[C@H]4CC[C@]3(C)[C@H]2[C@H](C)C(=O)CCC(C)C)OCC(O)C1O` (stereo not given in full), 74.2%.
With `Clc1ccc(C2=NN[C@H](c3cn(-c4ccccc4)nc3-c3ccccc3)C2)cc1` the figure was 83.6%.
With `N/C(=C\C(=O)n1nc(-c2ccccc2)cc1N)c1ccccc1` the figure was 70.9%.
In the case of `CN(C)c1nc(-c2cccs2)n2nc(-c3ccc(Cl)cc3)cc2n1`, the growth was 75.6%.
With `NC(=S)N1N=C(c2ccc(Cl)cc2)CC1c1cc2ccccc2[nH]c1=O` (stereo not given) the figure was 108%.
With `CCN(CC)c1ccc(/C=N/NC(=O)C[N+](C)(C)C)cc1` the figure was 99.1%; with `C#CCO[C@H]1CC[C@H](OCC#C)[C@@H]2[C@H]1[C@H]1C[C@@H]3[C@@]4(C)CCC[C@@](C)(C(=O)OC)[C@@H]4CC[C@@]23C=C1C(C)C`, 92.1%; with `COC(=O)[C@@H](Cc1c[nH]c2ccccc12)NC(=O)/C=C/c1ccccc1`, 36%.
With `C=C1C(=O)O[C@H]2[C@H]1CC/C(COC(=O)NCc1cn(C)c3ccccc13)=C\CC[C@@]1(C)O[C@@H]21` the figure was 23%; with `O=C(Nc1ccncc1)C(=O)c1cn(S(=O)(=O)c2cccc(Cl)c2F)c2ccccc12`, 101%; with `CCCCCCCOc1cccc(/C=C2\N=C3SCCCN3C2=O)c1`, 115%.
In the case of `CCN1CCN(Cc2ccc(NC(=O)Nc3ccc(-n4ccc5c(NC(=O)c6ccccc6)nccc54)cc3)cc2C(F)(F)F)CC1`, the growth was 30.7%.
The same measure for `COc1ccc(NC(=O)Cn2c(=O)sc3c(-c4ccc(Cl)cc4)cc(-c4ccc(Cl)cc4)nc32)cc1`: 111%; for `CC(C)(C)c1ccc(C(=O)Nc2sc3cc(O)ccc3c2C(N)=O)cc1`: 99.3%; for `CC(C)(C)OC[C@@H]1N=C(c2ccc(Br)cc2)Nc2nc3ccccn3c2C1=O`: 105%.
The same measure for `CN1C(=O)C(C2=NNC(c3ccccc3C(=O)O)C2)C(=O)N(C)C1=O` (stereo not given): 94.6%; for `N=C(N)c1ccc(-c2ccc(-c3cccs3)s2)cc1F`: -83.6% (active).
The same measure for `Fc1ccc(-c2nc(-c3ccc(-c4nc5ccc(F)cc5[nH]4)cc3)no2)cc1`: 94.7%.
Consider `O=C(Nc1ccc(Cl)cc1)c1cc(-c2ccc(Cl)cc2)c2sc(=O)[nH]c2n1`, for which the growth is 32%.
Take `CC(C)[C@@]12C[C@@H](OC(=O)[C@H]3CO3)[C@@](C)(O1)[C@@H]1CC[C@@H](C)[C@H]1[C@@H]2OC(=O)/C=C/c1ccccc1`: the growth is 100%.
With `CC(C)CCSc1nc(-c2ccc(F)cc2)c(C#N)c(N2CCCCC2)n1` the figure was 102%; with `Nc1ccc(C2=NNC(=O)Cc3cc4c(cc32)OCCO4)cc1Cl`, 69.7%.
The same measure for `ClC1(Cl)C2CCCCCCC21` (stereo not given): 116%; for `Cc1ccc(C)c2c1SC1=NNC(Oc3ccc(Cl)cc3)=C(C#N)C(=N)N12`: 111%; for `CCCCCCCCCCCCCCCC1=NCCN1`: 69%.
The same measure for `CCOC(=O)c1cc(C(=O)OCC)c(C)nc1C`: 99.8%; for `NS(=O)(=O)c1ccc(CCn2c(SCC(=O)N/N=C/c3ccccc3O)nc3ccccc3c2=O)cc1`: 69.2%; for `O=S(=O)(Cc1ccc(Cl)cc1Cl)c1ccc(Cl)cc1`: 53.9%.
`c1ccc(-c2ccc(-c3ccccc3)[nH]2)cc1`: the growth was 104%.
Regarding `O=C1N(Cc2ccccc2Cl)c2ccccc2C12NN=C(c1ccccc1)S2` (stereo not given), the growth was 78.6%.
Take `CNC(=O)c1c(NC(=O)c2ccc(C(C)C)cc2)sc2c1CCC(=O)C2`: the growth is -45.9% (active).
With `CC(CN1CCN(CC(C)Nc2ccnc3cc(Cl)ccc23)CC1)Nc1ccnc2cc(Cl)ccc12` (stereo not given) the figure was 57.2%; with `Oc1c(C(Nc2ccccc2Br)c2ccccc2)ccc2cccnc12` (stereo not given), 44.5%; with `N#Cc1ccc(-c2ccc(-c3cccs3)o2)cc1F`, 101%.
With `COc1ccc2nc(C)cc(Sc3nc4ccccc4s3)c2c1` the figure was 61.2%.
Turning to `O=C(O)c1ccccc1Oc1cc(-c2ccco2)nc(OCCN2CCOCC2)n1`, the growth is 99.6%.
Consider `COc1cc([N+](=O)[O-])cc(OC)c1OC`, for which the growth was 129%.
The same measure for `O=C(Nc1cccc(Cl)c1)Nc1ccccc1Cl`: 115%.

For the origin of these results see PubChem BioAssay (NCI).
